Common to all, as to test: NCI-60 one-dose screen, 48 h (100 = growth as untreated, 0 = no growth, -100 = all killed)
One test deals with NCI-H460 lung. Particulars: 10 µM unless noted.
Another test concerns MALME-3M melanoma. Particulars: 10 µM unless noted.
In a further test the test system is MDA-MB-231 breast. To be noted: 10 µM unless noted.
A further test has as its system RXF 393 renal. To be noted: 10 µM unless noted.
The test system of the next test is UACC-257 melanoma. Particulars: 10 µM unless noted.
Another test concerns HT29 colon. To be noted: 10 µM unless noted.
A further test concerns PC-3 prostate. To be noted: 10 µM unless noted.
In another test the test system is SK-MEL-5 melanoma. Particulars: 10 µM unless noted.
The next test concerns SK-MEL-28 melanoma. Particulars: 10 µM unless noted.
The test system of the next test is UO-31 renal. To be noted: 10 µM unless noted.
A further test concerns CCRF-CEM leukemia. Particulars: 10 µM unless noted.
The next test deals with SR leukemia. Particulars: 10 µM.
For another test, the system named is OVCAR-4 ovarian. Particulars: 10 µM unless noted.
The subject of another test is IGROV1 ovarian. To be noted: 10 µM.
For the next test, the system named is HS 578T breast. To be noted: 10 µM unless noted.
The test system of another test is BT-549 breast. Particulars: 10 µM.
A further test has as its system SW-620 colon. To be noted: 10 µM unless noted.
For the next test, the system named is HCC-2998 colon. To be noted: 10 µM unless noted.
The test system of a further test is KM12 colon. To be noted: 10 µM unless noted.
Another test relates to HOP-92 NSCLC. To be noted: 10 µM unless noted.

About 83,000 compounds went through this panel and 20% of them were active in at least one assay; those are over-represented in the sample as a whole.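 For each line, cells grew in 96-well plates with the test compound present at a single concentration for 48 hours.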 Values without a mark were called inactive. The source made the active and inactive calls. Rule for the calls: active = growth percent below 10; inactive = the rest.

For `CCCCOC(=O)c1ccccc1C(=O)O.CCCCOC(=O)c1ccccc1C(=O)O.[Cu+2]`, the growth in the test on NCI-H460 lung is 109%; in the test with MALME-3M melanoma, 83.3%; in the test with MDA-MB-231 breast, 124%; in the test on RXF 393 renal, 116%; in the test with UACC-257 melanoma, 110%; with HT29 colon, 107%. Besides, the growth was 111% in the test with PC-3 prostate; 98% with SK-MEL-5 melanoma; 111% in the test with SK-MEL-28 melanoma; 96.5% with UO-31 renal; 108% with CCRF-CEM leukemia; 92.7% with SR leukemia. The growth was 101% in the test on OVCAR-4 ovarian; 122% in the test on IGROV1 ovarian; 97.3% with HS 578T breast; 105% in the test with BT-549 breast; 98.8% with SW-620 colon; 104% in the test on HCC-2998 colon. Also, the growth with KM12 colon was 105%.

As for `NC(=O)C(Cl)Cl`, the growth in the test on NCI-H460 lung is 100%; with MALME-3M melanoma, 96.6%; in the test on MDA-MB-231 breast, 111%; with UACC-257 melanoma, 94.8%; in the test with HT29 colon, 116%; with PC-3 prostate, 97.5%. Besides, the growth with SK-MEL-28 melanoma is 112%; in the test with UO-31 renal, 94.6%; in the test with CCRF-CEM leukemia, -19.9% (active); in the test on SR leukemia, 99.5%; in the test on OVCAR-4 ovarian, 105%; in the test with IGROV1 ovarian, 102%. Besides, the growth with HS 578T breast is 117%; with BT-549 breast, 111%; in the test on SW-620 colon, 113%; with HCC-2998 colon, 120%; in the test on KM12 colon it was 110%.

Take `COc1ccc(/C=C(/C(=O)N2CCCC2)c2cc(OC)c(OC)c(OC)c2)cc1N`: the growth in the test on NCI-H460 lung is 13.5%; in the test on HOP-92 NSCLC, 46.1%; with MDA-MB-231 breast, 62%; with RXF 393 renal, 11.2%; with UACC-257 melanoma it was 53.8%; with HT29 colon it was 9.12% (active). Moreover, the growth in the test with PC-3 prostate was 14.5%; with SK-MEL-5 melanoma, 20%; in the test with SK-MEL-28 melanoma it was 60.9%; with UO-31 renal, 51.7%; in the test with CCRF-CEM leukemia it was 19%; in the test with SR leukemia, 19.5%. Also, the growth is 46.4% in the test on OVCAR-4 ovarian; 51.4% with IGROV1 ovarian; 15.2% in the test with HS 578T breast; 57.1% in the test with BT-549 breast; 25.6% in the test with SW-620 colon; 68.5% with HCC-2998 colon. Also, the growth with KM12 colon was 14.8%.

Take `CCOc1ccc(C(O)CN(C)Cc2ccccc2)cc1Cl` (stereo not given): the growth with NCI-H460 lung was 102%; with HOP-92 NSCLC, 75.4%; with MALME-3M melanoma, 104%; in the test on MDA-MB-231 breast it was 93.6%; in the test with RXF 393 renal it was 90.5%; in the test with UACC-257 melanoma, 108%. For the same molecule, the growth is 98% in the test with HT29 colon; 89.3% in the test on PC-3 prostate; 93.2% in the test with SK-MEL-5 melanoma; 98.5% with SK-MEL-28 melanoma; 85.5% in the test with UO-31 renal; 108% with CCRF-CEM leukemia. In addition, the growth is 95.7% in the test with SR leukemia; 103% in the test on OVCAR-4 ovarian; 106% in the test on IGROV1 ovarian; 101% with HS 578T breast; 106% in the test with BT-549 breast; 98.5% with SW-620 colon. The growth was 102% with HCC-2998 colon and 100% with KM12 colon.

Turning to `COc1cc(CNCCc2ccc(Cl)cc2)cc(OC)c1O`, the growth in the test on NCI-H460 lung is 83.3%; with HOP-92 NSCLC, 60.6%; in the test on MDA-MB-231 breast it was 72.2%; with RXF 393 renal it was 66.3%; in the test with UACC-257 melanoma, 90.2%; with HT29 colon it was 64.4%. In addition, the growth is 52.9% in the test with PC-3 prostate; 72.8% with SK-MEL-5 melanoma; 69.9% in the test with SK-MEL-28 melanoma; 61% in the test on UO-31 renal; 46.9% in the test with CCRF-CEM leukemia; 14.5% in the test on SR leukemia. The growth was 69% in the test with OVCAR-4 ovarian; 81.3% in the test with IGROV1 ovarian; 62.6% in the test with HS 578T breast; 71.8% in the test on BT-549 breast; 64.1% in the test with SW-620 colon; 83.2% in the test on HCC-2998 colon. The growth in the test with KM12 colon was 65.7%.

As to `CNC(=O)Oc1ccccc1-c1ccccc1`, the growth was 112% in the test on NCI-H460 lung; 101% with HOP-92 NSCLC; 102% with MALME-3M melanoma; 114% in the test on MDA-MB-231 breast; 120% with RXF 393 renal; 101% with UACC-257 melanoma. The growth in the test on HT29 colon is 101%; in the test on PC-3 prostate, 97.8%; in the test on SK-MEL-5 melanoma it was 107%; with SK-MEL-28 melanoma, 109%; in the test with UO-31 renal, 81.8%; in the test with CCRF-CEM leukemia, 94.1%. The growth in the test on SR leukemia is 99%; in the test with OVCAR-4 ovarian, 110%; with IGROV1 ovarian, 99.3%; in the test on HS 578T breast it was 107%; in the test on BT-549 breast it was 103%; in the test with SW-620 colon, 103%. In addition, the growth was 101% in the test with HCC-2998 colon and 102% in the test on KM12 colon.

On to `CC[C@@]1(C2O[C@@H](C3O[C@@](O)(CC)[C@H](C)C[C@@H]3C)C[C@@H]2C)CC[C@H]([C@]2(C)CCC3(C[C@H](O)[C@@H](C)[C@@H]([C@H](C)[C@@H](OC)[C@H](C)C(=O)O)O3)O2)O1` (stereo not given in full), for which the growth is 20.7% in the test on UACC-257 melanoma; 29.5% in the test with SK-MEL-28 melanoma; 29.7% in the test on OVCAR-4 ovarian; 36.9% with IGROV1 ovarian; 32.5% with BT-549 breast; 20.6% with KM12 colon.

On to `CC(=O)O[C@H]1C[C@H](O[C@H]2[C@@H](O)C[C@H](O[C@H]3[C@@H](O)C[C@H](O[C@H]4CC[C@@]5(C)C(CCC6C5C[C@@H](O)[C@]5(C)[C@@H](C7=CC(=O)OC7)CC[C@]65O)C4)O[C@@H]3C)O[C@@H]2C)O[C@H](C)[C@H]1O[C@@H]1O[C@H](CO)[C@@H](O)[C@H](O)[C@H]1O` (stereo not given in full), for which the growth in the test on NCI-H460 lung was -88.3% (active); in the test with HOP-92 NSCLC, -15.1% (active); in the test with MALME-3M melanoma, -36% (active); in the test with MDA-MB-231 breast, -46.2% (active); in the test on RXF 393 renal, -53.8% (active); in the test on UACC-257 melanoma, -100% (active). The growth was -86% (active) in the test with HT29 colon; -6.71% (active) in the test with PC-3 prostate; -100% (active) with SK-MEL-5 melanoma; -70.5% (active) with SK-MEL-28 melanoma; -80.1% (active) in the test with UO-31 renal; -23.5% (active) in the test on CCRF-CEM leukemia. Moreover, the growth with SR leukemia is -31% (active); in the test with OVCAR-4 ovarian, -70.4% (active); with IGROV1 ovarian, 7.96% (active); in the test with HS 578T breast, 2.41% (active); in the test with BT-549 breast, -91% (active); in the test with SW-620 colon it was -90.5% (active). The growth in the test on HCC-2998 colon is -95% (active); in the test with KM12 colon, -100% (active).

For the origin of these results see PubChem BioAssay (NCI).
